Experimental data: PubChem BioAssay (NCATS)
Records with an inconclusive call do not appear. Activity calls are given as the source filed them. The call rests on the fitted dose curve; in most records, active means well fitted activation curve with a large enough effect in the main read-out, with a control signal flat (not every such curve was filed as active); inconclusive means small, poorly fitted or top-dose-only effect, or effect the other way, or a change in a side signal; inactive means flat fitted curve, though single readings scatter.

Biological target: 3',5'-cyclic-AMP phosphodiesterase 4B (Homo sapiens) (UniProt Q07343)
Assay: qHTS Assay for Inhibitors of PDE-IV (AID 607)
Details: HEK293 ACTOne CNG channel cells, membrane potential fluorescence; series mostly up to 22.9 µM
Description: NIH Chemical Genomics Center [NCGC]
NIH Molecular Libraries Screening Centers Network [MLSCN]
The cyclic nucleotide phosphodiesterases (PDEs) are proteins that catalyze hydrolysis of 3', 5'-cyclic nucleotides, such as cyclic adenosine monophosphate (cAMP) and cyclic guanosine monophosphate (cGMP), to their corresponding 5'-nucleotide monophosphates. These enzymes play an important role in controlling cellular concentrations of cyclic nucleotides and have a central role in a variety of intracellular signaling events. cAMP PDEs are emerging as a promising class of drug targets in asthma and cardiovascular disease therapeutic areas.
There are no commercially available cell-based screening assays for PDE inhibitors: currently biochemical assays are done using pure substrates (cAMP or cGMP) and purified recombinant PDE enzymes. As with other biochemical screens on intracellular targets, false positives and false negatives may result from issues involving cell membrane permeability, cellular metabolism, and the like.
Here we report the development of a cell-based screening assay for cAMP phosphodiesterase (PDE) inhibitors. The assay is based on the BD ACTOne# technology (BD Biosciences) which utilizes a modified cyclic nucleotide-gated channel (CNG) to monitor intracellular cAMP changes in live cells. The CNG channel is localized on the plasma membrane, and opens when the intracellular cAMP level increases, resulting in ion flux and cell membrane depolarization. The influx of cations through the CNG channel can be quantified using membrane potential (MP) dyes. We modified the BD ACTOne technology to allow the detection of PDE inhibitors, and performed an inhibitor screen for PDE-IV, which is expressed endogenously in HEK293 cells. We optimized this assay in homogeneous 1536-well plate assay format for high throughput screening.
NCGC Assay Protocol Summary:
The medium contained 10% FBS (Invitrogen), 2 mM L-glutamine, and 250 ug/ml G418 (Cellgro) and 1 ug/ml puromycin (Clontech). ACTOneTM parental cells (BD Biosciences) were maintained in the same medium without puromycin.
The activity of the CNG channel was measured by BD ACTOneTM membrane potential dye kit (BD Biosciences). Forskolin, a positive control for cAMP activation and RO 20-1724, a PDE inhibitor, were both purchased from Sigma and solublized in DMSO.
Sequence,Parameter,Value,Description
1,Reagent,3 uL,1000 cells/well 1536 TC treated Black plate
3,Compound,0.5 uL,Kalypsys dispense RO 20-1724 100 uM final [A]
4,Reagent,3 uL,BD membrane potential dye
6,Compound,23 nL,Final concentration was 0.7nM to 22.9uM
8,Detector,EX 535 / EM 590 [B],Envision
Footnotes: [A] The stock 2 mM RO 20-1724 PDE inhibitor was made in 10 % DMSO. Parental cell line received 10 uM forskolin + 100 uM RO. [B] Envsion settings: Bottom Excitation 535/20 nm top emission 590/20, gain of 150 and 5 flashes per well.
Keywords: PDE, PDE-IV, cytotoxicity, flourescence, MLSMR, MLSCN, NIH Roadmap, qHTS, NCGC

Sequence of 3',5'-cyclic-AMP phosphodiesterase 4B (Homo sapiens) (Q07343 whole entry, looked up): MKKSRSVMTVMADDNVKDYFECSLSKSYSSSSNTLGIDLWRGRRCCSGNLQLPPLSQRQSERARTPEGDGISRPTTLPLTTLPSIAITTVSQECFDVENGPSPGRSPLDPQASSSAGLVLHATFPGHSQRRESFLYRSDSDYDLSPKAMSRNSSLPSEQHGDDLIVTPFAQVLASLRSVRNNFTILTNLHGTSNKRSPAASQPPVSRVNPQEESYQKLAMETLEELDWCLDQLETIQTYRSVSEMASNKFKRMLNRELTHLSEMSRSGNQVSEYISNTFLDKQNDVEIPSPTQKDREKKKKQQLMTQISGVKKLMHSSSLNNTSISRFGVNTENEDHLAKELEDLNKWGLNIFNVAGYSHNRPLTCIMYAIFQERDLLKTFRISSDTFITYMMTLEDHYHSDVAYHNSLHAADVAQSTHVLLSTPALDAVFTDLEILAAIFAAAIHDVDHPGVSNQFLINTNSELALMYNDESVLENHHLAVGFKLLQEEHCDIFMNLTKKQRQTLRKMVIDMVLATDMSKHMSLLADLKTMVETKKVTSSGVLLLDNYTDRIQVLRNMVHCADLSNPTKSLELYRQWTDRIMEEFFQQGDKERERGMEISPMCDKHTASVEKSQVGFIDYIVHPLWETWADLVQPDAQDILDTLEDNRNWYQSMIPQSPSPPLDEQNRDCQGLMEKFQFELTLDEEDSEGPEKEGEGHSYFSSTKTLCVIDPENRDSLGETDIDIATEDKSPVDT

SMILES	outcome
O=C(O)CCC(=O)c1ccc(-c2ccccc2)cc1	inactive
O=C(O)Cc1cc(I)c(Oc2ccc(O)c(I)c2)c(I)c1	inactive
CC(=O)[C@H]1CC[C@H]2[C@@H]3C=CC4=CC(=O)CC[C@@]4(C)[C@H]3CC[C@]12C	inactive
O=C1NCCN1c1ncc([N+](=O)[O-])s1	inactive
CN1C(=O)OC(C)(C)C1=O	inactive
CC1(C)S[C@@H]2[C@H](NC(=O)C3(N)CCCCC3)C(=O)N2[C@H]1C(=O)O	inactive
CNC(=O)c1c(I)c(C(=O)NCC(=O)Nc2c(I)c(C(=O)O)c(I)c(C(=O)NCCO)c2I)c(I)c(N(C)C(C)=O)c1I	inactive
COc1cc(S(C)=O)ccc1-c1nc2ncccc2[nH]1 (stereo unspecified)	inactive
O=P(O)(O)OP(=O)(O)O	inactive
Cc1ncc(C[n+]2csc(CCO)c2C)c(N)n1	inactive
N[C@H](CC(=O)O)C(=O)O	inactive
Cc1cc(C)c(NC(=O)C[C@H](CC(=O)O)c2cccc3ccccc23)c(C(=O)N2CCC3(CCCC3)CC2)c1	inactive
CCSc1ccc2c(c1)N(CCCN1CCN(C)CC1)c1ccccc1S2	inactive
CCCOc1cc(N)ccc1C(=O)OCCN(CC)CC	inactive
Nc1ccc(N=Nc2ccccc2)c(N)n1	inactive
CC(=O)N=c1sc(S(N)(=O)=O)nn1C	inactive
